Data as given in PubChem BioAssay AID1347416 (National Center for Advancing Translational Sciences (NCATS), 2020).
Screen size: about 4,100 compounds; about 1,600 (39%) were called active. Not shown: some 25% with an inconclusive outcome. Some of the results follow. A number with no mark means an inactive call. Calls follow the shape of the dose curve; as a rule, active = well fitted inhibition curve with a large enough effect; inconclusive = small, poorly fitted or top-dose-only effect; inactive = no such curve, though single readings can be large or run the other way.

Assay: qHTS Validation assay for Inhibitors of Plasmodium falciparum Dd2 growth in vitro; also: nearly all actives have a fitted effect of over 70% in size
Settings: P. falciparum Dd2 in RBCs, SYBR Green growth, 72 h; series mostly up to 28.7 µM; activity change, negative = inhibition: at the top concentration
Source text: Malaria, a parasitic disease spread to humans through the bite of a Plasmodium infected Anopheles mosquito, continues to be a global health burden affecting millions of people, with an estimated 228 million cases and 405,000 deaths in 2018. Concerns about safety and limitations of current antimalarial treatments strongly emphasize the need to develop new therapeutic options. The scarce number of chemotypes and validated drug targets with efficacy against the liver stage, have hindered development of new antimalarials. To address this, a chemoprophylactic drug discovery effort was conducted through a combined phenotypic high-throughput asexual blood stage and liver stage screen, providing a robust foundation to identify liver-stage active lead chemotypes. Compounds were initially screened against Plasmodium falciparum Dd2 strain parasites using a in vitro SYBRGreen-1 based 72 hr proliferation assay to identify novel chemotypes to advance to liver stage assays. NIH/NCATS Early Translation Branch Assay Submitter (PI): Anton Simeonov Ph.D.
[…] Assay Protocol: PROTOCOL TABLE (as described by Inglese et al., 2007) SEQUENCE No. (e.g., 1, 2, 3, etc.); PARAMETER (e.g., Cells, Incubation, Reagent, etc.); VALUE; DESCRIPTION SEQUENCE, Parameter, Description 1; Reagent; 3 uL complete malaria growth medium, 1536 TC treated Black clear bottom plate 2; Controls; 23 nL positive control artesunate (300 nM final) to column 1; Neutral control DMSO to columns 2-4 3; Compound; 23 nL of compounds in dose response concentration (29 uM to 0.5 nM final) 4; Reagent; 5 uL malaria infected red blood cells (2.5% hematocrit final, 0.3% parasitemia 5; Time; 72 hours at 37C (5% O2, 5% CO2, 90% N2; 95% Rh) 6; Reagent; 2 uL lysis buffer/SYBRGreen-1, 25 sec shake immediately following dispense 7; Time; ~16 hours at 37C (5% O2, 5% CO2, 90% N2; 95% Rh) 8; Detector; EnVision (PerkinElmer) bottom read at 485/14nm excitation and 535/25 nm emission NOTES (numbers refer to sequence above): 1; Complete Malaria Growth Media: 1X RPMI-1640 w/L-glutamine, 5.5g/L Albumax II, 367 uM Hypoxanthine, 25 mM HEPES, 0.25% Sodium Bicarbonate, 35 uM Gentamicin sulfate 2; Controls were added using the Kalypsis Pintool (Wako USA) equipped with 1536 pinhead 3; Compounds were added in a 7-point, titration with a high final concentration of 29 uM by Pintool from seven inter-plate titrations of library plates and two DMSO control plates at the beginning and end (see Yasgar et al., 2008). 4; Red blood cells infected with Plasmodium falciparum Dd2 parasites were used. 6; Lysis buffer: 20 mM Tris-HCl, 10 mM EDTA, 0.16% Saponin, 1.6% Triton-X, 10X SYBR Green. REFERENCE: Inglese J, Shamu CE, Guy RK. 2007. Reporting data from high-throughput screening of small-molecule libraries. Nat Chem Biol. doi:10.1038/nchembio0807-438 Yasgar A, Shinn P, Jadhav A, Auld D, Michael S, Zheng W, Austin CP, Inglese J, Simeonov A. 2008. Compound Management for Quantitative High-Throughput Screening. J Lab Autom 13:79-89. doi:10.1016/j.jala.2007.12.004
% is scaled to controls: 0 for no effect and ±100 for the full control effect; potency is read from the fitted curve at half-maximal effect.

Row | SMILES | activity change, negative = inhibition | Potency
1 | OC(c1ccc(Cl)cc1)C(CN1CCOCC1)c1ccccc1 (stereo unspecified) |  | 2.99 µM (active)
2 | CC1CCN(S(=O)(=O)c2ccc(NC(=O)c3ccco3)cc2)CC1 | 4.42% | 
3 | COc1ccc(-c2nnc([C@H]3CCN(c4ncccn4)C3)o2)cc1 | 7.2% [at 43.1 µM] | 
4 | Cc1ccc(C(=O)N2CCC3(CC2)N(c2ccccc2)C(=O)CS3(=O)=O)c(C)c1 | 18.7% | 
5 | O=C(Cn1c(=O)c2cccn2c2cccnc21)NCc1ccccc1F | 21.9% | 
6 | CCOC(=O)c1nc2cc3n(c(CC(C)C)c-2c1C)CC(C)=C3C |  | 7.5 µM (active)
7 | Cn1cccc1C(=O)N1CC[C@H](NC(=O)Nc2ccc(F)cc2F)[C@H]1C(=O)N[C@H](Cc1ccccc1)C(N)=O | 35.9% | 
8 | CC(=O)Nc1ccc(CN2CC(Oc3ccc(F)c(C)c3)C2)cc1 | -23.8% [at 43.1 µM] | 
9 | COc1cccc(NC(=O)N[C@H]2C[C@@H](c3nc(C)no3)N(C)C2)c1 |  | 17.2 µM (active)
10 | CCOC(=O)c1cc(-c2ccc(OC)cc2)n(CCC(=O)Nc2cccc(C(C)=O)c2)c1C |  | 0.211 µM (active)
11 | O=C(c1ccc2c(c1)OCO2)N1CCC2(CC1)COc1ccccc1CN2 |  | 5.31 µM (active)
12 | CC(C)(C)c1ccc(CN(Cc2ccccc2)C(c2ccccn2)c2nnnn2C(C)(C)C)cc1 (stereo unspecified) |  | 4.73 µM (active)
13 | CCN(CC)CCNc1ccnc2cc(Cl)ccc12 |  | 0.211 µM (active)
14 | CC1CCCN(Cc2c(O)ccc3c(=O)c(Oc4ccc(C(C)(C)C)cc4)c(C(F)(F)F)oc23)C1 (stereo unspecified) |  | 0.299 µM (active)
15 | CCN(CC)C(=O)[C@@H](C)C1CC[C@@]2(C)CC[C@H](NC(=O)COc3ccccc3)[C@@H](C)[C@@H]2[C@H]1O (stereo partly specified) | 1.65% | 
16 | Oc1cccc(C(Nc2nccs2)c2ccc3cccnc3c2O)c1 (stereo unspecified) |  | 7.5 µM (active)
17 | CN(C(=O)Cn1c(=O)n(Cc2ccc(C(=O)NCc3ccc4c(c3)OCO4)cc2)c(=O)c2ccccc21)c1ccccc1 | 6.13% | 
18 | O=C1COc2ccc(-c3ccsc3)nc2CN1 | 40.8% [at 57.5 µM] | 
19 | COc1cc(-c2nc(-c3c(C)noc3C)cc3c2cc(C)n3CCN(C)C)ccn1 |  | 17.2 µM (active)
20 | CCOc1ccc(NC(=O)c2cnn3c2NC(c2cccc(OC)c2)=CC3c2ccccc2)cc1 (stereo unspecified) |  | 4.73 µM (active)
21 | O=C(N[C@H]1CCOC[C@H]1C1CCOCC1)c1ccccc1-c1ccccc1 | 46.3% | 
22 | Cc1noc(C2CC3(CCN(C(=O)c4cccn4C)CC3)CN2C)n1 (stereo unspecified) | 4.95% | 
23 | COc1ccc(C2C=C(c3ccc(F)cc3)Nc3nc(-c4ccc(Cl)cc4)nn32)cc1 (stereo unspecified) |  | 0.75 µM (active)
24 | CCc1cccc(NC(=O)N2CCCC(c3noc(COc4ccccc4F)n3)C2)c1 (stereo unspecified) | 6.71% | 
25 | COc1ccc2c(c1)CCN=C2C[C@H]1CN(C(=O)NC(C)C)CC[C@H]1CC(=O)O | 40.3% [at 43.1 µM] | 
26 | CC(C)N1CCC(NC(=O)NC2CCCCC2)CC1 | 42.7% | 

Row | SMILES | activity change, negative = inhibition | Potency
27 | Cc1ccc(NC(=O)Cn2c(=O)n(-c3ccc(C)cc3)c(=O)c3ccc(C(=O)NCc4ccccc4Cl)cc32)cc1 |  | 5.31 µM (active)
28 | COc1ccccc1CN1CCn2c(nn(-c3ccc([N+](=O)[O-])cc3)c2=O)C1 |  | 5.96 µM (active)
29 | CCc1noc(-c2ccn3c(CNC(=O)Cc4cccc(F)c4)nnc3c2)n1 | -18.4% | 
30 | Cc1cc(N2CCC(C)CC2)nc(-n2nc(C)cc2C)n1 |  | 2.99 µM (active)
31 | CCCN1CCN(CCCNC(=O)c2ccc3c(c2)sc2nc(-c4ccc(OC)cc4)cn23)CC1 |  | 4.73 µM (active)
32 | COc1cccc(CN(C)C2CCc3ccccc32)c1 (stereo unspecified) | -11.5% [at 43.1 µM] | 
33 | CCCNc1c(NC(=O)COc2ccc(Cl)cc2)c(=O)oc2ccccc12 | -24.5% | 
34 | CCc1noc(-c2cccn3c(CNC(=O)c4cccc(F)c4)nnc23)n1 | -0.302% | 
35 | O=c1[nH]c(N2CCOCC2)nc2c1CCN(Cc1ccccc1Br)CC2 |  | 15 µM (active)
36 | CN(C)C[C@@H]1CN(S(C)(=O)=O)C[C@H]1NC(=O)c1ccccc1 | 12.9% | 
37 | COc1ccc(C2C(C(=O)N3CCCCC3)CC(=O)N2c2ccc(OC)cc2)cc1 (stereo unspecified) |  | 7.5 µM (active)
38 | COc1ccccc1NC(=O)CSc1nc2c(oc3ccccc32)c(=O)n1-c1ccc(C)cc1 |  | 15 µM (active)
39 | CCOc1ccc2ncc3c(-c4ccccc4)nn(CC(=O)Nc4cccc(F)c4)c3c2c1 | 67.4% | 
40 | COc1ccc(S(=O)(=O)N2CCCC(Cc3noc(-c4ccncc4)n3)C2)cc1 (stereo unspecified) | 4.86% | 
41 | O=C(OCc1ccccc1)N1CCC2(CC1)C(=NC1CCCCC1)NC(=O)N2c1cccnc1 | 2.65% | 
42 | COc1cc2c(cc1OC)CN(c1ccc3ccccc3n1)CC2 | -25.5% | 
43 | COc1ccc(C2Cn3cnc(C(=O)N4CCC(C(=O)Nc5ccc(F)c(C)c5)CC4)c3CO2)cc1 (stereo unspecified) | 2.95% | 
44 | COc1ccc(Nc2cnc3ccc(-c4ccc(OC)c(OC)c4)nn23)cc1 |  | 1.72 µM (active)
45 | CC(C)n1nc(OC(C)(C)C(=O)NCC2CCOCC2)c2cc(CN3CCOCC3)ccc21 | 5.77% | 
46 | CC(C)c1noc(-c2cn(C3CCN(C(=O)COc4ccccc4)CC3)nn2)n1 | 22.5% | 
47 | Cn1nc(C(F)(F)F)c(-c2ccc(F)cc2)c1NC(=O)Nc1ccc(F)cc1 |  | 1.88 µM (active)
48 | COc1ccc(-c2nc3ccccc3o2)cc1NC(=O)COc1c(C)cc(Cl)cc1Cl | 13.1% | 
49 | O=C(Nc1ccc(-c2csc(Nc3ccccc3)n2)cc1)c1cc([N+](=O)[O-])cc(C(F)(F)F)c1 |  | 2.11 µM (active)
50 | CC1(c2ccccc2)O[C@@H]2C[C@H]3[C@@H]4CCC5=CC(=O)C=C[C@]5(C)[C@@]4(F)[C@@H](O)C[C@]3(C)[C@]2(C(=O)CO)O1 (stereo partly specified) |  | 4.73 µM (active)
51 | CC(C)c1ccccc1NC(=O)C(Cc1c[nH]c2ccccc12)NC(=O)OC(C)(C)C (stereo unspecified) | -18.5% | 
